Laboratory results reported in PubChem BioAssay AID1159580 (chemical genetic matrix, 2015).
About 2,000 (36%) of roughly 5,500 compounds were called active. Not shown: some 18% with an inconclusive outcome. No stated cut-off is given here; in the data, active means normalized growth mostly below about 0.91 (no sharp cut-off); inconclusive means no clear call, values can overlap the other calls; inactive means mostly above about 0.92. The list shows a part of the results.

Experiment: chemical genetic growth profiling, strain panel (AID 1159580);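 further: tested at 20 µM; growth read once vehicle control cultures reached saturation at 30 °C; 1 = growth at the plate median or of vehicle wells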
Conditions: growth OD

Measured: normalized growth

NS(=O)(=O)c1cc2c(cc1C(F)(F)F)NC(Cc1ccccc1)NS2(=O)=O (centres undefined)
inactive: S. cerevisiae deletion strains, locus YJR066W, strain TOR1, stronger effect = lower value 0.949 | S. cerevisiae deletion strains, locus YKL009W, strain mrt4, stronger effect = lower value 0.983 | S. cerevisiae deletion strains, locus YKL068W, stronger effect = lower value 1 | S. cerevisiae deletion strains, locus YKL085W, strain MDH1 (second series), stronger effect = lower value 0.999 | S. cerevisiae deletion strains, locus YKL085W, strain MDH1, stronger effect = lower value 0.999 | S. cerevisiae deletion strains, locus YKL160W, strain elf1, stronger effect = lower value 0.977 | S. cerevisiae deletion strains, locus YKL190W, strain CNB1, stronger effect = lower value 1 | S. cerevisiae deletion strains, locus YKR001C, strain vps1, stronger effect = lower value 0.982 | S. cerevisiae deletion strains, locus YKR026C, strain gcn3, stronger effect = lower value 0.998 | S. cerevisiae deletion strains, locus YKR091W, strain srl3, stronger effect = lower value 0.982 | S. cerevisiae deletion strains, locus YLL001W, strain dnm1, stronger effect = lower value 0.981 | S. cerevisiae deletion strains, locus YLL026W, stronger effect = lower value 0.991 | S. cerevisiae deletion strains, locus YLL041C, strain sdh2, stronger effect = lower value 0.985 | S. cerevisiae deletion strains, locus YLR027C, strain aat2, stronger effect = lower value 0.985 | S. cerevisiae deletion strains, locus YLR039C, strain RIC1, stronger effect = lower value 1.04 | S. cerevisiae deletion strains, locus YLR058C, strain SHM2, stronger effect = lower value 1 | S. cerevisiae deletion strains, locus YLR102C, strain apc9, stronger effect = lower value 1.01 | S. cerevisiae deletion strains, locus YLR113W, strain HOG1, stronger effect = lower value 0.983 | S. cerevisiae deletion strains, locus YLR221C, strain rsa3, stronger effect = lower value 0.973 | S. cerevisiae deletion strains, locus YLR258W, strain gsy2, stronger effect = lower value 0.993 | S. cerevisiae deletion strains, locus YLR262C, strain YPT6 (second series), stronger effect = lower value 0.987 | S. cerevisiae deletion strains, locus YLR262C, strain YPT6, stronger effect = lower value 1.01 | S. cerevisiae deletion strains, locus YLR268W, strain sec22, stronger effect = lower value 0.999 | S. cerevisiae deletion strains, locus YLR320W, strain mms22, stronger effect = lower value 0.957 | S. cerevisiae deletion strains, locus YLR330W, strain CHS5, stronger effect = lower value 1.01 | S. cerevisiae deletion strains, locus YLR342W, strain FKS1 (second series), stronger effect = lower value 1.06 | S. cerevisiae deletion strains, locus YLR342W, strain FKS1, stronger effect = lower value 0.988 | S. cerevisiae deletion strains, locus YLR357W, strain rsc2, stronger effect = lower value 0.978 | S. cerevisiae deletion strains, locus YLR370C, strain arc18, stronger effect = lower value 0.983 | S. cerevisiae deletion strains, locus YLR371W, strain rom2, stronger effect = lower value 1.01 | S. cerevisiae deletion strains, locus YLR384C, strain iki3, stronger effect = lower value 0.986 | S. cerevisiae deletion strains, locus YLR418C, strain cdc73, stronger effect = lower value 1.01 | S. cerevisiae deletion strains, locus YML016C, strain PPZ1, stronger effect = lower value 1.01 | S. cerevisiae deletion strains, locus YML032C, strain rad52, stronger effect = lower value 0.983 | S. cerevisiae deletion strains, locus YML120C, strain ndi1, stronger effect = lower value 0.981 | S. cerevisiae deletion strains, locus YML124C, strain tub3, stronger effect = lower value 1 | S. cerevisiae deletion strains, locus YMR058W, strain fet3, stronger effect = lower value 0.97 | S. cerevisiae deletion strains, locus YMR078C, strain ctf18, stronger effect = lower value 1 | S. cerevisiae deletion strains, locus YMR125W, strain sto1, stronger effect = lower value 1.01 | S. cerevisiae deletion strains, locus YMR129W, stronger effect = lower value 0.992 | S. cerevisiae deletion strains, locus YMR205C, strain PFK2, stronger effect = lower value 0.978 | S. cerevisiae deletion strains, locus YMR223W, strain ubp8, stronger effect = lower value 1.02 | S. cerevisiae deletion strains, locus YMR231W, strain pep5, stronger effect = lower value 1 | S. cerevisiae deletion strains, locus YMR307W, strain GAS1, stronger effect = lower value 1.06 | S. cerevisiae deletion strains, locus YNL067W, strain RPL9B, stronger effect = lower value 0.985 | S. cerevisiae deletion strains, locus YNL071W, strain lat1, stronger effect = lower value 0.994 | S. cerevisiae deletion strains, locus YNL153C, strain GIM3, stronger effect = lower value 0.975 | S. cerevisiae deletion strains, locus YNL183C, strain NPR1, stronger effect = lower value 0.927 | S. cerevisiae deletion strains, locus YNL209W, strain ssb2, stronger effect = lower value 0.993 | S. cerevisiae deletion strains, locus YNL233W, strain BNI4, stronger effect = lower value 0.993 | S. cerevisiae deletion strains, locus YNL248C, strain rpa49, stronger effect = lower value 0.996 | S. cerevisiae deletion strains, locus YNL250W, strain rad50, stronger effect = lower value 1.01 | S. cerevisiae deletion strains, locus YNL271C, strain bni1, stronger effect = lower value 1.01 | S. cerevisiae deletion strains, locus YNL298W, strain CLA4, stronger effect = lower value 1.02 | S. cerevisiae deletion strains, locus YNL307C, strain MCK1, stronger effect = lower value 1.01 | S. cerevisiae deletion strains, locus YNL322C, strain KRE1 (second series), stronger effect = lower value 0.992 | S. cerevisiae deletion strains, locus YNR049C, strain mso1, stronger effect = lower value 0.986 | S. cerevisiae deletion strains, locus YNR052C, strain pop2, stronger effect = lower value 1.01 | S. cerevisiae deletion strains, locus YOL006C, strain TOP1, stronger effect = lower value 0.953 | S. cerevisiae deletion strains, locus YOL012C, strain htz1 0.78 | S. cerevisiae deletion strains, locus YOL147C, strain pex11, stronger effect = lower value 1.01 | S. cerevisiae deletion strains, locus YOR001W, strain rrp6, stronger effect = lower value 0.997 | S. cerevisiae deletion strains, locus YOR061W, strain CKA2, stronger effect = lower value 1 | S. cerevisiae deletion strains, locus YOR069W, strain VPS5, stronger effect = lower value 1.01 | S. cerevisiae deletion strains, locus YOR070C, strain gyp1, stronger effect = lower value 0.999 | S. cerevisiae deletion strains, locus YOR080W, strain dia2, stronger effect = lower value 0.982 | S. cerevisiae deletion strains, locus YOR083W, strain WHI5, stronger effect = lower value 0.969 | S. cerevisiae deletion strains, locus YOR106W, strain vam3, stronger effect = lower value 0.958 | S. cerevisiae deletion strains, locus YOR136W, strain idh2, stronger effect = lower value 0.992 | S. cerevisiae deletion strains, locus YOR144C, strain elg1, stronger effect = lower value 0.998 | S. cerevisiae deletion strains, locus YOR184W, strain ser1, stronger effect = lower value 0.998 | S. cerevisiae deletion strains, locus YOR231W, strain MKK1, stronger effect = lower value 0.987 | S. cerevisiae deletion strains, locus YOR265W, strain rbl2, stronger effect = lower value 0.988 | S. cerevisiae deletion strains, locus YOR270C, strain vph1, stronger effect = lower value 0.956 | S. cerevisiae deletion strains, locus YOR290C, strain snf2, stronger effect = lower value 0.964 | S. cerevisiae deletion strains, locus YOR316C, strain cot1, stronger effect = lower value 1.01 | S. cerevisiae deletion strains, locus YPL051W, strain arl3, stronger effect = lower value 0.998 | S. cerevisiae deletion strains, locus YPL055C, strain LGE1, stronger effect = lower value 0.934 | S. cerevisiae deletion strains, locus YPL078C, strain atp4, stronger effect = lower value 0.988 | S. cerevisiae deletion strains, locus YPL106C, strain sse1, stronger effect = lower value 0.952 | S. cerevisiae deletion strains, locus YPL240C, strain hsp82, stronger effect = lower value 0.998 | S. cerevisiae deletion strains, locus YPL241C, strain CIN2, stronger effect = lower value 1.01 | S. cerevisiae deletion strains, locus YPL256C, strain CLN2, stronger effect = lower value 0.976 | S. cerevisiae deletion strains, locus YPR119W, strain clb2, stronger effect = lower value 1.01 | S. cerevisiae deletion strains, locus YPR141C, strain kar3, stronger effect = lower value 1.01 | S. cerevisiae deletion strains, locus YPR163C, strain tif3, stronger effect = lower value 1.01 | S. cerevisiae deletion strains, locus YPR167C, strain met16, stronger effect = lower value 1.01 | S. cerevisiae deletion strains, strain wtn01, stronger effect = lower value 1.01 | S. cerevisiae strains, strain wild type, stronger effect = lower value 1
